The values that follow come from PubChem BioAssay (NCI).

Among the test systems are T-47D breast; BT-549 breast; MDA-MB-435 melanoma; SW-620 colon; MCF7 breast; HCT-116 colon; HCC-2998 colon; KM12 colon.
Holding throughout (assay): NCI-60 one-dose screen, 48 h (100 = growth as untreated, 0 = no growth, -100 = all killed)
Holding throughout (conditions): 10 µM unless noted

This is part of a sample that, as a whole, favours compounds with a hit. Of some 83,000 tested, about 20% had one in any assay.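 Cell lines were cultured in 96-well plates, exposed to a single compound concentration, and assessed for percent growth 48 hours later.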 Values without a mark were called inactive. Calls of active or inactive are those of the source. How the source made its calls: active means growth percent below 10; inactive means the rest.

As for `O=c1c2c3c(sc2n2c(-c4cn(-c5ccccc5)nc4-c4ccc(Cl)cc4)nnc2n1Cc1ccccc1)CCCC3`, the growth was 81.8% in the assay on T-47D breast; 103% with BT-549 breast; 103% in the assay on MDA-MB-435 melanoma; 110% with SW-620 colon; 75.4% in the assay with MCF7 breast; 92.6% in the assay on HCT-116 colon. Besides, the results for the growth in the assay on HCC-2998 colon and in the assay with KM12 colon were 99.1% and 103%, respectively.

In the case of `O=C1NC(=Nc2ccc(Cl)cc2)S/C1=C\c1cn(-c2ccccc2)nc1-c1ccccc1`, the growth was 47.4% in the assay on T-47D breast; 84.3% in the assay on BT-549 breast; 90.1% in the assay with MDA-MB-435 melanoma; 75.2% in the assay on SW-620 colon; 69.1% in the assay with MCF7 breast; 63.8% in the assay with HCT-116 colon. Also, the growth was 100% in the assay with HCC-2998 colon and 97.5% in the assay on KM12 colon.

`CC1CC(C(C)(C)C)C(=O)C(C(C)(C)C)C1` (stereo not given): the growth is 111% with T-47D breast; 110% in the assay with BT-549 breast; 103% in the assay on MDA-MB-435 melanoma; 101% in the assay with SW-620 colon; 108% in the assay on MCF7 breast; 108% in the assay on HCT-116 colon. The growth with HCC-2998 colon is 111%; in the assay with KM12 colon, 108%.

In the case of `N=c1sc(Cc2ccc(Cl)cc2)cn1CC(=O)c1ccc(F)cc1`, the growth in the assay on T-47D breast is 64.6%; in the assay on BT-549 breast it was 94.9%; in the assay with MDA-MB-435 melanoma, 37%; in the assay on SW-620 colon it was 53.5%; in the assay with MCF7 breast, 55%; with HCT-116 colon, 63.7%. Also, the growth in the assay on HCC-2998 colon is 59%; with KM12 colon, 39.9%.

Take `CNC(=O)CCN1CCN(CC/C=C2\c3ccccc3Sc3ccc(Cl)cc32)CC1`: the growth in the assay with T-47D breast is 85%; with BT-549 breast it was 91.5%; in the assay with MDA-MB-435 melanoma, 72.3%; in the assay with SW-620 colon, 86.9%; in the assay with MCF7 breast it was 73.2%; in the assay on HCT-116 colon it was 68.8%. Besides, the growth in the assay on HCC-2998 colon is 83.6%; with KM12 colon, 62.3%.

For the molecule `CCCCCCCOc1c(OC)cc(C2CC(=O)Nc3c2c(C)nn3-c2nc3ccccc3[nH]2)cc1OC` (stereo not given), the growth is 11.8% in the assay on T-47D breast; 6.89% (active) with BT-549 breast; -27.6% (active) in the assay on MDA-MB-435 melanoma; 3.05% (active) in the assay with SW-620 colon; 6.22% (active) in the assay with MCF7 breast; 4.4% (active) in the assay with HCT-116 colon. Also, the growth was 79.2% in the assay on HCC-2998 colon and 1.11% (active) with KM12 colon.

Take `CN1CCN(CCCOc2ccc3nc(Nc4ccc(F)c(F)c4)ccc3c2)CC1`: the growth was 14.6% in the assay with T-47D breast; 79.9% with BT-549 breast; -72.3% (active) in the assay on MDA-MB-435 melanoma; -32.2% (active) in the assay on SW-620 colon; 11.8% in the assay on MCF7 breast; 5.76% (active) in the assay on HCT-116 colon. Also, the growth is -24.6% (active) in the assay on HCC-2998 colon and 11.8% in the assay on KM12 colon.

As for `CC(C)Sc1nc(NNC(N)=S)c(C#N)c(-c2ccc(F)cc2)n1`, the growth with T-47D breast was 83.2%; in the assay on BT-549 breast, 104%; with MDA-MB-435 melanoma, 108%; in the assay on SW-620 colon it was 106%; in the assay with MCF7 breast it was 99.1%; with HCT-116 colon, 94.6%. Moreover, the figures for the growth in the assay on HCC-2998 colon and with KM12 colon were 101% and 99%, respectively.

For `CCOC(=O)c1c2c(n3ccc(NC(=O)OC(C)(C)C)cc13)C(=O)c1ncccc1C2=O`, the growth in the assay on T-47D breast is 5.16% (active); in the assay on BT-549 breast it was -36.7% (active); in the assay on MDA-MB-435 melanoma, -62.2% (active); in the assay on SW-620 colon, -74.9% (active); with MCF7 breast, -72.2% (active); in the assay on HCT-116 colon it was -65.8% (active). For the same molecule, the growth in the assay on HCC-2998 colon was -59.4% (active); in the assay with KM12 colon, -46.4% (active).

Consider `N[C@@H](CCCCNCC(=O)O)C(=O)O`, for which the growth with T-47D breast was 96.9%; with BT-549 breast, 111%; in the assay with MDA-MB-435 melanoma it was 102%; in the assay with SW-620 colon, 101%; in the assay on MCF7 breast, 105%; with HCT-116 colon it was 106%. Moreover, the growth in the assay with HCC-2998 colon is 103%; in the assay on KM12 colon it was 101%.

As for `COc1cccc(-c2nc3sccn3c2-c2ccnc(NCCNS(=O)(=O)c3cccc(Cl)c3)c2)c1`, the growth in the assay with T-47D breast is 1.84% (active); in the assay on BT-549 breast, 18.3%; in the assay on MDA-MB-435 melanoma it was 59.7%; in the assay on SW-620 colon, 66.5%; with MCF7 breast, 43.2%; with HCT-116 colon, 40%. Besides, the growth in the assay on HCC-2998 colon was 64.2%; with KM12 colon, 42.8%.

As to `COC1=C(OC)C(=O)C(OC)=C(OC)C1=O`, the growth in the assay on T-47D breast is 94.2%; in the assay on BT-549 breast it was 101%; with MDA-MB-435 melanoma it was 103%; in the assay on SW-620 colon it was 101%; with MCF7 breast it was 99.5%; in the assay with HCT-116 colon, 98.6%. Besides, the growth in the assay on HCC-2998 colon is 89.3%; with KM12 colon, 100%.

With `Cc1cccc(NC(=O)CSc2nc3ccccc3[nH]2)c1`, the growth is 88.9% in the assay on T-47D breast; 104% in the assay on BT-549 breast; 103% in the assay with MDA-MB-435 melanoma; 101% with SW-620 colon; 92% with MCF7 breast; 107% in the assay on HCT-116 colon. The values for the growth in the assay on HCC-2998 colon and in the assay on KM12 colon were 102% and 100%, respectively.

Regarding `O=C1Nc2ccc(F)cc2C12Nc1cc(Cl)ccc1S2` (stereo not given), the growth was 40% in the assay with T-47D breast; 67.7% in the assay on BT-549 breast; 97.5% with MDA-MB-435 melanoma; 106% with SW-620 colon; 60.3% with MCF7 breast; 85.7% with HCT-116 colon. Also, the results for the growth in the assay on HCC-2998 colon and in the assay on KM12 colon were 99.5% and 90.5%, respectively.

`O=C(Nc1cccc(C(F)(F)F)c1)Nc1cccc(C(F)(F)F)c1`: the growth is -4.96% (active) with T-47D breast; 0.669% (active) in the assay with BT-549 breast; 9.11% (active) in the assay with MDA-MB-435 melanoma; 15.2% with SW-620 colon; 5.26% (active) with MCF7 breast; -10.8% (active) in the assay with HCT-116 colon. In addition, the growth was 11.8% in the assay with HCC-2998 colon and 4.98% (active) in the assay with KM12 colon.
